TDP1 cell noCPT – qHTS for Inhibitors of human tyrosyl-DNA phosphodiesterase 1 (TDP1): qHTS in cells in absence of CPT | Potency, µM (doses to about 46.2 µM), without a hit: at the highest dose activity change, negative = growth inhibition, actives largely listed as inhibitors | DT40 Tdp1-/- hTDP1 cells, no CPT, ATP luminescence, 48 h | hit rate 15% among 420,000; also: potency is read from the fitted curve at half-maximal effect; % is scaled to controls: 0 for no effect and ±100 for the full control effect; nearly all actives have a fitted effect of over 55% in size
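Seeded 400 DT40-hTDP1 cells/well (vehicle DMSO, no 20 nM CPT); pinned compounds; ≥48 hr at 37 °C; CellTiter-Glo luminescence as viability measure.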
DRD3 antagonist – antagonists of human D3 dopamine receptor; P35462; D3R cells, DiscoveRx beta-arrestin luminescence, antagonist mode; stronger effect = lower value; max response, negative = inhibition, %; hit rate 2.5% among 360,000; in the data active = max response below about -50%; inconclusive = no clear call, values can overlap the other calls; also: % is scaled to controls: 0 for no effect and ±100 for the full control effect
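Cells expressing the human receptor were seeded at 1500 cells/well, incubated overnight at 37 degrees C in 5% CO2, then exposed to library compounds with dopamine controls for 90 minutes at 37 degrees C before luminescent detection.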
DT40 TDP1 CPT – DT40-hTDP1 cell growth loss with CPT. chicken DT40 Tdp1-/-;hTDP1 cells + 20 nM CPT, ATP luminescence, 48 h. Potency, µM (titrated, usually from 46.2 µM), for the others: at the top dose activity change, negative = growth inhibition, hits mostly inhibitors. hit rate 12% among 420,000. AID 686979; also: potency is read from the fitted curve at half-maximal effect; % is scaled to controls: 0 for no effect and ±100 for the full control effect; nearly all actives have a fitted effect of over 55% in size
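Chicken DT40 Tdp1-/- cells complemented with human TDP1, 400 cells/well, exposed to compounds plus 20 nM camptothecin for at least 48 h at 37 C; viability read as ATP content by CellTiter-Glo luminescence.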
D3 ag – agonists of human D3 dopamine receptor. P35462. D3R DiscoveRx beta-arrestin cells, luminescence, 90 min. max activation, %. hit rate 0.58% among 410,000. AID 652048; in the data active = max activation above about 30%; also: 0% is about no effect
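Cells at 1500/well, incubated overnight, then treated with pinned compounds (dopamine as control) for 90 min at 37 degrees C. DiscoveRx reagent added for 30 - 60 minutes at room temperature; luminescence read.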
IL-1B inflam inh – inhibitors of inflammasome signaling (IL-1 beta secretion) | AID 743279 | THP-1 LPS/ATP IL-1B secretion, AlphaLISA, 16 h; stronger effect = lower value | activity change, % at 57.5 µM | hit rate 4.7% among 360,000; in the data active = activity change below about -50%; inconclusive = mostly about -30% to -49%; also: % is scaled to controls: 0 for no effect and ±100 for the full control effect
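THP-1 cells pretreated 1 hr with compounds (up to 57.5 uM final), then stimulated with LPS (250 ng/mL final) plus ATP (1.25 mM final); secreted IL-1B measured by AlphaLISA after 16 hr, decreased signal indicating inhibition.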
ClpP mod – qHTS Assay for Activators of ClpP; ATP-dependent Clp protease proteolytic subunit (Bacillus subtilis (strain 168)), P80244; purified B. subtilis ClpP, FRET peptide cleavage, 20 min; Potency, µM (titrated, usually from 57.5 µM), without a hit: at the highest dose activity change, negative = active; hit rate 1.9% among 340,000; active = well fitted falling curve with a large enough effect; inconclusive = small, poorly fitted or top-dose-only effect; inactive = no such curve, though single readings can be large or run the other way; also: potency is read from the fitted curve at half-maximal effect; the source files actives as falling curves though it sought activators and does not explain the sign; nearly all actives have a fitted effect of over 65% in size
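Buffer: 100 mM Tris/HCl pH8, 100 mM KCl, 0.05% low protease BSA, 2.5% glycerol, 0.01% Tween-20. ClpP 10 microg/mL final; 20 min RT; delta FRET normalized to ADEP and DMSO controls.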
* marks the source's active call; other numbers are inactive results; ? = inconclusive; · = no result shown. Rows were chosen to be rich in hits. Some 21% of all compounds tested hit in one or more screens of this group. Unless noted, calls follow the shape of the dose curve; as a rule, active = well fitted inhibition curve with a large enough effect; inconclusive = small, poorly fitted or top-dose-only effect; inactive = flat fitted curve, though single readings scatter.

SMILES	TDP1 cell noCPT	DRD3 antagonist	DT40 TDP1 CPT	D3 ag	IL-1B inflam inh	ClpP mod
COc1ccccc1-n1cnc2c(c1=O)c1nc3ccccc3nc1n2-c1ccc(C)cc1	?	-13.9	?	0.7	-1.1	-18.8%
Cc1cc(C)n(/N=C/c2cc(Cl)cc(Cl)c2O)c(=O)c1	0.1%	-76.8*	-14.1%	-27.9	27.5	·
CC(C)C(C)NC(=O)COC(=O)C1CCN(S(=O)(=O)c2ccc3c(c2)OCCO3)CC1 (configuration not stated)	-0.1%	-16.7	7.3%	-3.9	14.8	-0.9%
O=c1cc(N2CCN(c3ccccc3)CC2)[nH]c(=O)n1-c1ccccc1	11.6%	-13.6	-20.8%	-14.0	-1.8	-1.3%
COc1ccccc1OCCn1c(C(C)O)nc2ccccc21 (configuration not stated)	-9.7%	13.4	-20.7%	-2.3	17.8	1.0%
O=C(NCCc1ccccc1)c1ccc2c(c1)N(Cc1c(F)cccc1Cl)C(=O)CS2	9.2µM*	·	14.6µM*	-4.2	·	-2.8%
COc1ccc(C=NNC(=O)NN=Cc2ccc(OC)c(OC)c2)cc1OC	20.6µM*	25.9	?	8.3	?	·
CCN(CC)S(=O)(=O)c1ccc(N2CCCC2)c(NS(=O)(=O)c2ccccc2)c1	?	-19.4	23.1µM*	0.0	14.7	0.5%
CCOC(=O)c1c[nH][nH]c1=O	8.3%	7.4	1.9%	-0.4	4.4	-0.5%
CC(=O)Cc1nsc(NC(=O)c2ccco2)n1	?	-13.3	-16.2%	-6.6	-5.0	-0.3%
CCOC(=O)N1CCC(N(CCOC)C(=O)Nc2ccc(Cl)cc2)CC1	14.6µM*	0.0	?	4.0	0.0	-0.5%
Cc1ccc(Cn2c(=O)c3ccccc3n3c(CCC(=O)O)nnc23)cc1	3.5%	-5.4	3.2%	4.5	-9.6	-9.1%
O=C(c1cc(-c2ccc(F)cc2)no1)N1CCN(Cc2ccc3c(c2)OCO3)CC1	16.4µM*	-22.8	?	-12.2	-23.1	1.0%
CCC(C)c1ccccc1N1CC(C(=O)N2CCN(C(=O)c3ccco3)CC2)CC1=O (configuration not stated)	6.1%	2.2	-1.4%	8.8	-14.1	-1.2%
CCOc1cc(-c2nc(-c3ccccc3)c(-c3cc([N+](=O)[O-])ccc3C)[nH]2)ccc1O	23.1µM*	-23.3	?	-2.1	-14.4	-1.8%
Nc1nc2n[nH]nc2c(=O)[nH]1	7.31µM*	-6.4	7.31µM*	-2.2	40.7	-4.4%
CSc1ccc(C(=O)C2CCCN(C(=O)CCCn3cncn3)C2)cc1 (configuration not stated)	?	-2.7	?	3.4	-2.1	-2.7%
Cc1ccccc1N=C1SC(CC(=O)Nc2ccc3ccccc3c2)C(=O)N1Cc1ccccn1 (configuration not stated)	20.6µM*	?	18.4µM*	-2.2	?	-1.2%
Cc1ccc(N(CC(=O)NCCSCc2ccco2)S(=O)(=O)c2ccc(C)cc2)cc1	?	5.3	-14.8%	-1.3	-1.8	-0.5%
COC(=O)c1ccc2nc(-c3ccco3)c(Cc3ccc(OC)cc3C)n2c1	?	6.6	?	4.5	-18.3	-1.8%
COC(=O)CNC(=O)C1Cc2ccccc2CN1S(=O)(=O)c1cccs1 (configuration not stated)	-8.2%	9.6	-18.2%	10.6	-74.3*	·
Cc1ccc(C2NC(=O)CCC2[N+](=O)[O-])cc1 (configuration not stated)	?	-14.7	18.4µM*	-9.5	-12.1	·
O=C(Nc1ccccc1C(=O)NCc1ccco1)NC1CCCCC1	?	-7.1	12.0%	-8.1	?	20µM*
CN(Cc1ccccc1)C(=O)COC(=O)C1CCN(S(=O)(=O)c2ccc3c(c2)OCCO3)CC1	9.1%	18.2	4.6%	3.4	21.2	1.8%
COc1cccc(N2C(=O)Nc3ccc(Br)cc3C2(O)C(=O)NCCCOC(C)C)c1 (configuration not stated)	-1.3%	-11.1	11.8%	19.1	26.7	·
SMILES	TDP1 cell noCPT	DRD3 antagonist	DT40 TDP1 CPT	D3 ag	IL-1B inflam inh	ClpP mod
COc1ccc2c(c1)[C@H]1[C@H](CO2)[C@H](c2ccccc2)[C@]2(C)C(=O)Nc3cc(Cl)ccc3C(=O)N12	?	-14.5	?	-15.1	-19.5	-9.8%
CC(C)(C)[C@@H]1C=C(C(=O)Nc2ccccc2)O[C@H](OCc2ccc(CO)cc2)C1	20.6µM*	2.1	23.1µM*	-1.0	?	0.8%
Cc1ccc(C(=O)CSC2=C(C#N)C(c3ccco3)C3=C(CCCC3=O)N2)cc1 (configuration not stated)	3.26µM*	-27.4	3.26µM*	-3.9	0.0	0.1%
Oc1ccccc1C1Nc2cccc3cccc(c23)N1	?	-6.9	?	2.0	9.9	-6.2%
Cc1cc(C)c(NC(=O)CSc2nnc3[nH]c(=O)cc(C)n23)c(C)c1	2.0%	·	-3.6%	-11.1	·	-16.6%
CC(C)(C)C1CCN2CCC[C@](c3ccccc3)(C1)[C@@]21CO1 (some centres not stated)	?	4.0	?	3.2	?	-0.5%
COc1ccc(C)cc1N(C(=O)c1ccccc1)c1nc2ccccc2s1	?	-9.7	-28.1%	1.1	-2.9	-4.7%
O=C(NCC(O)CO)c1ccc2[nH]c3ccccc3c2c1 (configuration not stated)	4.2%	10.4	25.4%	5.8	-6.4	28.2µM*
COc1cccc(-c2nn(C)c3sc(C(=O)N4CCN(c5cccc(C)c5)C(C)C4)cc23)c1 (configuration not stated)	23.1µM*	·	20.6µM*	48.0*	·	?
C=CCNC(=O)/C(C#N)=C/c1ccc(OS(=O)(=O)c2ccc(C)cc2)c(OC)c1	?	-13.8	?	5.0	-78.6*	-15.8%
CCN1CCc2c(sc3c2c(NCc2ccco2)nc2nnnn23)C1	?	-64.7*	?	1.6	12.5	12.6µM*
CC(=O)N1c2ccc(S(=O)(=O)N3CCC(C(=O)Nc4cccc(C)c4C)CC3)cc2CC1C (configuration not stated)	-18.3%	2.6	?	6.6	-1.3	0.5%
COc1cccc(C2c3[nH]c4ccccc4c3C[C@H]3C(=O)N(C4CC4)CC(=O)N23)c1 (some centres not stated)	?	-3.6	?	0.5	-15.8	-2.2%
Cc1nc(-c2cccc(NC(=O)c3cccs3)c2)cs1	?	-6.6	-22.9%	-3.8	10.7	-5.1%
Cc1[nH]n(-c2ccccc2)c(=O)c1C(c1cccc([N+](=O)[O-])c1)c1c(C)[nH]n(-c2ccccc2)c1=O	20.6µM*	-21.3	?	0.7	-84.7*	-2.2%
COc1ccc(C(=O)NCCc2nnc3n2CCN(CC2CC=CCC2)CC3)cc1 (configuration not stated)	-8.0%	·	-6.3%	·	·	·
CC1(C)Cc2ccccc2/C(=C/C(=O)N2CCCCCC2)N1	25.9µM*	?	16.4µM*	-5.4	-4.5	-0.6%
Cc1ccccc1-c1nnc(C2CCN(S(=O)(=O)c3ccc(Cl)cc3)CC2)o1	3.66µM*	·	5.8µM*	-2.2	·	-1.3%

Screens: PubChem BioAssay, National Center for Advancing Translational Sciences (NCATS)
